Each structure is given as a SMILES string. For some assays here: Measured potencies and affinities stand elsewhere.

Set-up in all cases: scale not given: direction of the effect not stated beside the values
Assay [1] has as its target Protein translocase subunit SecA (Escherichia coli (strain K12)) (UniProt P10408). Description: Assay to Identify E. coli SecA ATPase Inhibitors. It counts as functional. The conditions noted are these: 30 µM.
The target of assay [2] is T1, Ubiquitin-activating enzyme e1, putative (Leishmania donovani (strain BPK282A1)) (UniProt E9BSI1).
T1 sequence (whole entry): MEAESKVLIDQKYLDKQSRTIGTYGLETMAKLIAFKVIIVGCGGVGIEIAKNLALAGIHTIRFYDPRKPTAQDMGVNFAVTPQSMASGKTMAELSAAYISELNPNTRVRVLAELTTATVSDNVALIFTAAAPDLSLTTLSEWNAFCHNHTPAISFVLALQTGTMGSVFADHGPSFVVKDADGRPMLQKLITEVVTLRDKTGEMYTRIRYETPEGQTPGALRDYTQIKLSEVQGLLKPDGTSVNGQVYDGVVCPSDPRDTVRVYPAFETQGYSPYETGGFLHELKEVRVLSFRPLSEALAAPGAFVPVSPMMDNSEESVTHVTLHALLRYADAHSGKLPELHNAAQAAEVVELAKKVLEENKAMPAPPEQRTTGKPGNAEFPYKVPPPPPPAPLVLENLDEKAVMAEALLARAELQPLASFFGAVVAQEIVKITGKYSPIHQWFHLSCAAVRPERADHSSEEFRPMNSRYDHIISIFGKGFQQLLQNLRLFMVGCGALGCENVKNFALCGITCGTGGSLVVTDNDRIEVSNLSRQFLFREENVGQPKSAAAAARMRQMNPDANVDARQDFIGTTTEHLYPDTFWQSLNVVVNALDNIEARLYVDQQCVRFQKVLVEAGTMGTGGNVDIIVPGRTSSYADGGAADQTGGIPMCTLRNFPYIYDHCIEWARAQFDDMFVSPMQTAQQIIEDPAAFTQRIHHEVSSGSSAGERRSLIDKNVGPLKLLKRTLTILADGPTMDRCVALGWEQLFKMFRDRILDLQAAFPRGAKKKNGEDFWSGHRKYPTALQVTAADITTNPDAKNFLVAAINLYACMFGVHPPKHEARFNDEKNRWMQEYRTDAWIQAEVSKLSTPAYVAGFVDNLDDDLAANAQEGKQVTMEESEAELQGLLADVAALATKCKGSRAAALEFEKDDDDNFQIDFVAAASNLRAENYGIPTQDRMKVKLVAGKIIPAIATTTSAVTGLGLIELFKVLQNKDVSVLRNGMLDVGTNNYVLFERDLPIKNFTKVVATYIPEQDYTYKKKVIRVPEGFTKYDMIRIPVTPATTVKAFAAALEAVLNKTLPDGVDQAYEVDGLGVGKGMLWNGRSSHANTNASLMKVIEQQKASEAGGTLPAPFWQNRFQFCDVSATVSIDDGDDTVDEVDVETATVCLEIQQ
The assay can be described thus: Leishmania donovani Ubiquitin Activating Enzyme (LdE1). It counts as functional. The conditions noted are these: 30 µM.

The target of assay [3] is T2, Aspartate--tRNA(Asp/Asn) ligase (Mycobacterium tuberculosis (strain ATCC 25618 / H37Rv)) (UniProt P9WFW3). Note: in the data most compounds retested in dose-response had high values.
T2 sequence (whole entry): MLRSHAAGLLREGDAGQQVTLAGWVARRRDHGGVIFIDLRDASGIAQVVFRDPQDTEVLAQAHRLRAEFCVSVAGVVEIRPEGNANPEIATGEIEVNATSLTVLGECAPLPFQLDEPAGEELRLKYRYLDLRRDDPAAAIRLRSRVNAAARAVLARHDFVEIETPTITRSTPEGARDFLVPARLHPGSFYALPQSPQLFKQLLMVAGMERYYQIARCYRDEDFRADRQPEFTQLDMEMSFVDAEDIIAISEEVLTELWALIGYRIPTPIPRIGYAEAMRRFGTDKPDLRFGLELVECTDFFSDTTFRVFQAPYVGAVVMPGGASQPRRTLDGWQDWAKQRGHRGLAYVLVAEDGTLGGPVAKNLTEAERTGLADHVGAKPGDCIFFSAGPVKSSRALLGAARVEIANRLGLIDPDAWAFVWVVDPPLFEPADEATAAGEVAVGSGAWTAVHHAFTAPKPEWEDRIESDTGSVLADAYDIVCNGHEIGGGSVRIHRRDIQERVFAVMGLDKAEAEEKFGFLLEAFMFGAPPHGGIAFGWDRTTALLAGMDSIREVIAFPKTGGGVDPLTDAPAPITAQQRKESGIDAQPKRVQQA
Description: Assay for Asp RNA synthetase-1 from Mycobacterium tuberculosis. It counts as functional. The conditions noted are these: 30 µM.

Assay [4] addresses AMP-activated protein kinase, AMPK (Homo sapiens) (UniProt P54646+O43741+P54619+Q9UGJ0+Q9Y478+Q13131+Q9UGI9). Description: AMP-dependent Kinase enzyme assay. An in vitro enzyme assay that detects ADP turnover that is directly proportional to AMPK activity. This uses naive AMPK that is activated during the assay with MK-8722. The following applies: 30 µM. It counts as functional.

Assay [5] addresses Sialic acid-binding Ig-like lectin 9 (Homo sapiens) (UniProt Q9Y336). Description: Hs-Siglec9 ALPHAscreen SOP 20170721. The conditions noted are these: 10 µM.
The test system of assay [6] is Trypanosoma cruzi. Description: Trypanosoma cruzi phosphomannomutase and mannose-1-phosphate guanylyltransferase assay. It counts as functional. The following applies: 10 µM.
Assay [7] concerns the target T3, Arginase-2, mitochondrial (Homo sapiens) (UniProt P78540).
T3 sequence (whole entry): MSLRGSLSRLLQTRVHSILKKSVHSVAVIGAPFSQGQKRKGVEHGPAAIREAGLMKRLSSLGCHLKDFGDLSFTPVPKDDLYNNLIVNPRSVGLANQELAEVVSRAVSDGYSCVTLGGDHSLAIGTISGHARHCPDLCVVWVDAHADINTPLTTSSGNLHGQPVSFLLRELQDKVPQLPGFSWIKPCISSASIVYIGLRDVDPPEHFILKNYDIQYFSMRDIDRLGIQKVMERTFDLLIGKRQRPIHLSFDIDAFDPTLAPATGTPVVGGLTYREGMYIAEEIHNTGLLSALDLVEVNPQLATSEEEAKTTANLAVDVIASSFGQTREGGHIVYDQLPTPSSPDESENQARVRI
The assay can be described thus: in vitro enzyme assay to detect the production of urea directly proportional to the activity of Arginase II. Note: in the data most compounds retested in dose-response had high values. The following applies: 33.3 µM. It counts as functional.

Assay [8] concerns the target T4, Proteasome subunit beta (Trypanosoma cruzi) (UniProt O96673).
T4 sequence (whole entry): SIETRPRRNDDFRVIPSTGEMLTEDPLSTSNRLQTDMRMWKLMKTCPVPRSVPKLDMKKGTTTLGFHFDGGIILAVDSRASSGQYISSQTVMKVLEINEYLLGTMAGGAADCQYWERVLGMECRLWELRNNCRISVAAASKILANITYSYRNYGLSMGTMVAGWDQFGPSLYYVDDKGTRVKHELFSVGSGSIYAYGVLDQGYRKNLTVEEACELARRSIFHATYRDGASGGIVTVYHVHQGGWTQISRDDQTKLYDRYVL
Description: Trypanosoma cruzi proteasome chymotrypsin-like activity (TcProtChymo) assay. Note: in the data most compounds retested in dose-response had high values. It counts as functional. The conditions noted are these: 9.37 µM.

Assay [9] is filed under the species Homo sapiens. Description: To identify inhibition of the IFN signalling (Jak-Stat) pathway via expression of an eGFP reporter gene under the control of an IFN-stimulated response element (ISRE) containing MxA promoter. It counts as functional. The conditions noted are these: 30 µM.
The target in assay [10] is Shiga toxin 2 (Escherichia coli O157:H7) (UniProt P09385+P09386). Description: E. coli 0.157:H7 Shiga Toxin SOP - stx2 screening assay. The conditions noted are these: 30 µM. It counts as functional.
Assay [11] has as its target T5, Tyrosyl-tRNA synthetase, putative (Trypanosoma cruzi (strain CL Brener)) (UniProt Q4DSP6).
T5 sequence (whole entry): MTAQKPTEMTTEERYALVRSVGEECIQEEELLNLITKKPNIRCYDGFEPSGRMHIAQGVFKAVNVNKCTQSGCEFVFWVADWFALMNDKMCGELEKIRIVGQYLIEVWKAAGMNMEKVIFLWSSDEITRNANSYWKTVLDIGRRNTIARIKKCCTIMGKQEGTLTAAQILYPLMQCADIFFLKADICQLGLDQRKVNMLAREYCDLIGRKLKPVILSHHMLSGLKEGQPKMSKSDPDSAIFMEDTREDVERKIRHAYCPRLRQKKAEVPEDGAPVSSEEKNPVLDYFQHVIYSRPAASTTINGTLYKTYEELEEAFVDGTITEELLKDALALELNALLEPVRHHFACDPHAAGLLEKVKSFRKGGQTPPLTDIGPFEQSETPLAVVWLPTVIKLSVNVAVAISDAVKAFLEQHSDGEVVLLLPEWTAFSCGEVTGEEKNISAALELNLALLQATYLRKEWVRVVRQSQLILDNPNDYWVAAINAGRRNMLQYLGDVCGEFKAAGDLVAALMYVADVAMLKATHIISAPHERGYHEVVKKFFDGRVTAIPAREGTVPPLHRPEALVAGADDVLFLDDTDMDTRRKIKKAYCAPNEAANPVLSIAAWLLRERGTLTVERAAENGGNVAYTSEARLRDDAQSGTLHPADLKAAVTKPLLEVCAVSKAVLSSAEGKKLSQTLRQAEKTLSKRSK
Description: Trypanosoma cruzi tyrosyl tRNA synthetase (TcYRS) _High Tyrosine SOP. Note: in the data most compounds retested in dose-response had high values. The conditions noted are these: 30 µM. It counts as functional.

In assay [12] the target is T5, Tyrosyl-tRNA synthetase, putative (Trypanosoma cruzi (strain CL Brener)). The assay can be described thus: Trypanosoma cruzi tyrosyl tRNA synthetase (TcYRS) SOP. It counts as functional. The conditions noted are these: 30 µM.
For assay [13], the target named is Chromo domain-containing protein 1 (Saccharomyces cerevisiae (strain ATCC 204508 / S288c) (Baker's yeast)) (UniProt P32657). The assay can be described thus: ScCHD-1 Enzyme Inhibition Assay. Note: in the data most compounds retested in dose-response had high values. It counts as functional. The conditions noted are these: 30 µM.
Chromo domain-containing protein 1 (Saccharomyces cerevisiae (strain ATCC 204508 / S288c) (Baker's yeast)), sequence (P32657 whole entry, the tested form may be a part): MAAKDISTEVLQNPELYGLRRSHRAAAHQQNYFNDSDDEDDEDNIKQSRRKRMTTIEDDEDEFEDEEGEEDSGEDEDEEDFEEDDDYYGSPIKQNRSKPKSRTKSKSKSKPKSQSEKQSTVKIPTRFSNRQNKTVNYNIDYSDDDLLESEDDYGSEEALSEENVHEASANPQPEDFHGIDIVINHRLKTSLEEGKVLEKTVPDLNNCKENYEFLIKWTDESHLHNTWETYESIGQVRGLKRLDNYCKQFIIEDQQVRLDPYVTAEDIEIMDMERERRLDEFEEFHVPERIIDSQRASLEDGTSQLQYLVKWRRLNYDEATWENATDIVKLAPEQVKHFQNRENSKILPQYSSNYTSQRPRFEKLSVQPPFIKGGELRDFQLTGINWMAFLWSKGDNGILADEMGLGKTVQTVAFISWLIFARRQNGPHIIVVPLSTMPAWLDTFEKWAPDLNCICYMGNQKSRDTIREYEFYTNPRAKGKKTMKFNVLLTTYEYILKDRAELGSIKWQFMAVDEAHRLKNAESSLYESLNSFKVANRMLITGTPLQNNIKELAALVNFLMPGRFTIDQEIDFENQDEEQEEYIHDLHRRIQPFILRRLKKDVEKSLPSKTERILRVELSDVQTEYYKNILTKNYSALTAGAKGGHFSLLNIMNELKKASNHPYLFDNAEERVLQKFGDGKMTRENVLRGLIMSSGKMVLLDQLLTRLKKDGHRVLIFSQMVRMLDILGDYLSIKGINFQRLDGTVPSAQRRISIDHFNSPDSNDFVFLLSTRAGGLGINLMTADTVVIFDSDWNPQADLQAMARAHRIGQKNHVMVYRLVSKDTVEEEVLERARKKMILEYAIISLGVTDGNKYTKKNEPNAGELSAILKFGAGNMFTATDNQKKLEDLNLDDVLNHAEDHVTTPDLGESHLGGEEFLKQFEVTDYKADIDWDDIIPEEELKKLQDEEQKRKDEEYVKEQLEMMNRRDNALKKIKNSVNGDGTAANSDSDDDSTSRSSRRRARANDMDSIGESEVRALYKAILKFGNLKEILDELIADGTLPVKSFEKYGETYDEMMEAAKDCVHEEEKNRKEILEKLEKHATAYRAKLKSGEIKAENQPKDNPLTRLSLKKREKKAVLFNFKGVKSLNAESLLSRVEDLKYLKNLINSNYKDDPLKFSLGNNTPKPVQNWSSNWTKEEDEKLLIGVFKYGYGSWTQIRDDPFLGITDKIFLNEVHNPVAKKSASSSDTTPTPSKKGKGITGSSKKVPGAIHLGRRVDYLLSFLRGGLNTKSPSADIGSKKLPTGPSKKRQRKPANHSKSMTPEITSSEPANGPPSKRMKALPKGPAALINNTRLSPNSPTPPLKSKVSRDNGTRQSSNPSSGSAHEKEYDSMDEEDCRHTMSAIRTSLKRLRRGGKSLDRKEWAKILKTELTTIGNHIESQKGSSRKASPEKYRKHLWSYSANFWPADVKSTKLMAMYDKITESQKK

Protein translocase subunit SecA (Escherichia coli (strain K12)), sequence (P10408 whole entry): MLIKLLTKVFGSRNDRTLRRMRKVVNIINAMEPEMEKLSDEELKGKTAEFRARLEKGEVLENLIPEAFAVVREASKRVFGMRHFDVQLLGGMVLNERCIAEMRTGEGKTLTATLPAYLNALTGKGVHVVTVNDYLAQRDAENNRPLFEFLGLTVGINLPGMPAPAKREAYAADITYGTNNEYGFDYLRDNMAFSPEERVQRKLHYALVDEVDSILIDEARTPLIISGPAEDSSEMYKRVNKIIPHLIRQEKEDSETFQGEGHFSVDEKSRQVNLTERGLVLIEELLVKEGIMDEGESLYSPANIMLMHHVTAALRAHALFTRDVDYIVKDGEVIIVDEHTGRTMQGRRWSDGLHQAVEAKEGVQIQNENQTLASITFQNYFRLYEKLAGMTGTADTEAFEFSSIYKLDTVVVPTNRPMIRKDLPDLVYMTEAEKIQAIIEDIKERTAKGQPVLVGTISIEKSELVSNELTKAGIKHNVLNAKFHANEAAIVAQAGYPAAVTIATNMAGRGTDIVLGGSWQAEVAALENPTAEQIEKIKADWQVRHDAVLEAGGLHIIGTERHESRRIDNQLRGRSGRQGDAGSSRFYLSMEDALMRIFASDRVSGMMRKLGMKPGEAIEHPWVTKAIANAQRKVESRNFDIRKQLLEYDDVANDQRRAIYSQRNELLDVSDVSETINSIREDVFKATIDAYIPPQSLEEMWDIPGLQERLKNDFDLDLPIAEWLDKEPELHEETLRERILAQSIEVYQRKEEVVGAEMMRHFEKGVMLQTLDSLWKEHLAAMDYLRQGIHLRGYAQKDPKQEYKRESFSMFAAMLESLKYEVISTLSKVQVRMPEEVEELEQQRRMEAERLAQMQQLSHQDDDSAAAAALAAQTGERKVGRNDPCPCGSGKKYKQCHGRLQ
Sialic acid-binding Ig-like lectin 9 (Homo sapiens), sequence (Q9Y336 whole entry): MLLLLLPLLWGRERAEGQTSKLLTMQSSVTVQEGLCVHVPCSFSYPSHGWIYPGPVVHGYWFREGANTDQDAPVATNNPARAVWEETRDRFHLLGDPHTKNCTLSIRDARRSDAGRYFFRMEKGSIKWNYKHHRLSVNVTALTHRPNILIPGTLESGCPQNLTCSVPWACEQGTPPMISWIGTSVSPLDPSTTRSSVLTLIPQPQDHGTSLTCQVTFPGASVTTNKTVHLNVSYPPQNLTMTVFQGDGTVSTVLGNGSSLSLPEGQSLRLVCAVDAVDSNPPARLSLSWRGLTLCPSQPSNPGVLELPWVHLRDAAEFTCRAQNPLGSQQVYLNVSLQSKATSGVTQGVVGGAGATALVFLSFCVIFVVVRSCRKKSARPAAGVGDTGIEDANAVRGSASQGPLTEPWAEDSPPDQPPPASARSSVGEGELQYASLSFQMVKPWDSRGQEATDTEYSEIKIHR

In the case of `Cc1cccc(CN2CC[C@@H]3[C@@H]2CCN3C(=O)c2cnoc2C)n1`, the Percent Effect in assay [1] is -3.21%; in assay [2], 10.8%; in assay [3] it was -2.46%; in assay [4], -5.71%; in assay [5], -1.95%; in assay [6] it was 5.27%. In addition, the Percent Effect in assay [7] was found to be 34.2%; in assay [8], 10.7%; in [9], 7.71%; in assay [10], 5.3%; in assay [11], 3.96%; in assay [12], 15.8%. Also, the Percent Effect in assay [13] was -1.59%.

For `c1ccc(O[C@H]2CC[C@H]3[C@H]2OCCN3Cc2nccs2)nc1`, the Percent Effect in assay [1] is -1.17%; in [2], -5.2%; in assay [3] it was 5.47%; in assay [4], -3.9%; in assay [5] it was 10.1%; in [6], 7.57%. Moreover, the Percent Effect is -41.4% in assay [7]; 13.6% in assay [8]; 21% in assay [9]; -14.7% in assay [10]; 3.23% in [11]; 8.64% in assay [12]. For the same molecule, the Percent Effect in assay [13] was -5.68%.

For `CCn1cc(CN2CCCN(C(=O)Cc3ccc(C)nc3)CC2)cn1`, the Percent Effect in assay [1] is -6.08%; in assay [2] it was 10.4%; in assay [3], -1.87%; in assay [4] it was 0.798%; in assay [5] it was 5.82%; in [6], 6.76%. Further, the Percent Effect in assay [7] was -3.58%; in assay [8] it was 5.09%; in [9], -17.1%; in assay [10] it was 1.69%; in [11] it was -1.91%; in [12] it was 9.41%. Also, in assay [13], the Percent Effect was -14.6%.

`c1cncc(OC[C@@H]2CC[C@H]3[C@H](CCN3Cc3cccs3)O2)c1`: the Percent Effect was -2.2% in assay [1]; 5.33% in [2]; -2.1% in assay [3]; 4.9% in [4]; -3.46% in assay [5]; -2.56% in [6]. Besides, the Percent Effect in assay [7] is 2.1%; in assay [8], -0.969%; in [9], -0.872%; in assay [10], -5.68%; in [11], 2.13%; in assay [12], 8.97%. Besides, the Percent Effect in [13] worked out at 2.16%.

For `COc1cc(CNC(C)Cn2cccn2)cc(OC)c1OC` (stereo not given), the Percent Effect in [1] is 0.206%; in assay [2], 18.2%; in [3], -3.28%; in assay [4], 0.589%; in assay [5], -6.87%; in assay [6], -7.3%. In addition, the Percent Effect in assay [7] was 4.98%; in assay [8], 2.87%; in [9], 29.8%; in assay [10] it was -15.9%; in assay [11], 7.77%; in assay [12], 14.6%. The Percent Effect in assay [13] was -9.78%.

Values taken from ChEMBL document CHEMBL3988442, “University of Dundee, Small-Polar-MMV Screening Library” (2021).
